According to PubChem BioAssay (NCI):
Compounds without any hit were thinned out: in the full panel of roughly 83,000, 20% have a hit.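 Interpretation: 100, growth as untreated; towards 0, rising growth inhibition; 0, no net growth; 0 to -100, cell death. Compounds scoring below 10 were considered active.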 Values without a mark were called inactive. Calls of active or inactive are those of the source.

Tests used:
Assay in all cases: NCI-60 one-dose screen, 48 h (100 = growth as untreated, 0 = no growth, -100 = all killed)
K-562 leukemia = conditions: 10 µM unless noted
MALME-3M melanoma = conditions: 10 µM unless noted
MDA-MB-231 breast = conditions: 10 µM unless noted
RXF 393 renal = conditions: 10 µM unless noted
SF-268 CNS = conditions: 10 µM unless noted
SF-539 CNS = conditions: 10 µM unless noted
UACC-257 melanoma = conditions: 10 µM unless noted
M14 melanoma = conditions: 10 µM unless noted
HCT-15 colon = conditions: 10 µM unless noted
SNB-75 CNS = conditions: 10 µM unless noted
SNB-19 CNS = conditions: 10 µM unless noted
PC-3 prostate = conditions: 10 µM unless noted
UACC-62 melanoma = conditions: 10 µM unless noted
LOX IMVI melanoma = conditions: 10 µM unless noted
SK-MEL-28 melanoma = conditions: 10 µM
SK-MEL-2 melanoma = conditions: 10 µM unless noted
HT29 colon = conditions: 10 µM unless noted
U251 CNS = conditions: 10 µM unless noted
SK-MEL-5 melanoma = conditions: 10 µM unless noted
SF-295 CNS = conditions: 10 µM unless noted

Compound	growth (K-562 leukemia)	growth (MALME-3M melanoma)	growth (MDA-MB-231 breast)	growth (RXF 393 renal)	growth (SF-268 CNS)	growth (SF-539 CNS)	growth (UACC-257 melanoma)	growth (M14 melanoma)	growth (HCT-15 colon)	growth (SNB-75 CNS)	growth (SNB-19 CNS)	growth (PC-3 prostate)	growth (UACC-62 melanoma)	growth (LOX IMVI melanoma)	growth (SK-MEL-28 melanoma)	growth (SK-MEL-2 melanoma)	growth (HT29 colon)	growth (U251 CNS)	growth (SK-MEL-5 melanoma)	growth (SF-295 CNS)
COC(=O)[C@H]1CCCN1C(=O)[C@H]1CCCN1C(=O)[C@H](Cc1c[nH]c2ccccc12)NC(=S)Nc1cc(C(F)(F)F)cc(C(F)(F)F)c1	34.7%	70.5%	-38.5% (active)	64.8%	47.8%	74.3%	67.9%	56%	70.4%	52.8%	51.3%	39.9%	57%	34.5%	54.8%	94.9%	–	–	–	–
COc1cc(OC)cc(N2C(=O)N(Cc3ccc(C(C)(C)C)cc3)c3ccccc3S2(=O)=O)c1	33.3%	64%	77.4%	60.2%	89%	87.2%	105%	85.2%	67.9%	73.9%	94.7%	84.4%	90.6%	85.1%	91.9%	88.5%	93.7%	95.9%	85.8%	–
O=C(/C=C/c1ccccn1)c1ccc(OCc2nnc(-c3ccc(Cl)cc3)o2)cc1	-28.1% (active)	60.4%	33.4%	-71.7% (active)	28.6%	-4.02% (active)	56.5%	–	18.9%	50.8%	52.3%	58.9%	49.3%	-92.1% (active)	53.8%	98.6%	-62.5% (active)	–	–	–
O=C(NC1CCN(Cc2ccccc2)CC1)c1cc(C(=O)NC2CCN(Cc3ccccc3)CC2)cc(C(=O)NC2CCN(Cc3ccccc3)CC2)c1	64.6%	77.9%	90.3%	60.1%	71.4%	90.5%	81.2%	83.2%	78.2%	68%	85.7%	74.4%	84.9%	–	95.6%	73.6%	–	72.4%	85.2%	–
CN1C(=O)N(C)C2C1NN=c1s/c(=C\c3ccc(Cl)cc3Cl)c(=O)n12 (centres undefined)	7.76% (active)	62.4%	30.4%	16.2%	31.6%	1.09% (active)	75.8%	–	–	–	26.5%	20%	30%	19.7%	58.7%	57%	15%	27.5%	–	17.4%
CCOC(=O)c1c(Cl)c2c(n1Cc1ccccc1)-c1oncc1CCC2	18.6%	42.3%	64.4%	64.3%	86.7%	74%	79.7%	55.3%	36.1%	69.1%	83.2%	65.6%	49.2%	66.7%	44.7%	52.7%	25.8%	64.5%	53.1%	–
CCOC(=O)c1cnc2ccc(Cl)cc2c1NCCCN(C)C	1.51% (active)	-6.52% (active)	15.8%	-3.24% (active)	1.81% (active)	-12.7% (active)	-3.99% (active)	–	26.2%	35.6%	24.5%	25.7%	-15.6% (active)	1.24% (active)	50.1%	-0.411% (active)	27.3%	8.33% (active)	-50.8% (active)	–
COc1ccc(S(=O)(=O)N(Cc2ccc3c(n2)C=CC(C)(C)O3)C2CCC2)cc1OC	7.07% (active)	-36.9% (active)	3.21% (active)	-20.2% (active)	-9.29% (active)	0.455% (active)	-13.9% (active)	–	13.5%	-12.5% (active)	8.75% (active)	-3.05% (active)	–	-40.6% (active)	–	-37.5% (active)	3.8% (active)	0.365% (active)	–	-43.3% (active)
CCCCCCc1cc2cc(-c3nc4ccccc4[nH]3)c(=Nc3ccccc3C)oc2cc1O	7.87% (active)	-29.3% (active)	41.6%	28.5%	65.5%	75.3%	4.39% (active)	9.12% (active)	–	47.8%	71.7%	37.6%	54.5%	25.5%	-10.3% (active)	47.2%	–	34%	41.7%	–
COc1ccc(/C=C2\SC(=Nc3ccccc3)NC2=O)cc1	-64.2% (active)	-86% (active)	-83% (active)	-95.5% (active)	-82.5% (active)	-96.2% (active)	-91.8% (active)	-79.8% (active)	–	-97.9% (active)	-50% (active)	-73.5% (active)	-91% (active)	-82.9% (active)	-100% (active)	-84.8% (active)	-89.2% (active)	-90.1% (active)	-97.2% (active)	–
CCOC(=O)c1cc2c(n1Cc1cc(OC)c(OC)c(OC)c1)-c1oncc1CCC2	6.98% (active)	43.9%	12.3%	26.9%	46.1%	-7.45% (active)	70.7%	18%	16.9%	20.2%	72.1%	37%	25.5%	27%	41.1%	54%	4.59% (active)	25.3%	8.95% (active)	–
Cc1cc(Nc2ccc(OCc3ccccc3)cc2)nc2cc(O)ccc12	5.02% (active)	43.6%	37.7%	93.7%	79.8%	97.5%	43.7%	40.4%	16.9%	81.6%	70.5%	53.5%	71.7%	13.3%	59.2%	70.4%	2.05% (active)	10.2%	9.21% (active)	–
Clc1ccc(-c2nnc(COc3ccc(C4=NNC(c5ccco5)C4)cc3)o2)cc1 (centres undefined)	80.7%	109%	82.7%	91.7%	93.9%	95.6%	96.1%	88%	58.8%	84.9%	92.5%	80.8%	76.3%	84.8%	101%	106%	101%	–	–	–
O=S(=O)(c1ccccc1)n1cc2c(c1-c1ccccc1)CCc1sc(Nc3ccccc3)nc1-2	63.7%	105%	79.4%	87%	86.7%	106%	96.5%	87.8%	83.8%	93%	95.2%	69.8%	78.4%	77.8%	106%	93.4%	93%	78.5%	88.3%	–
NCCCNc1nc2ccccc2c2c(=O)c3cc(F)ccc3sc12	-50.4% (active)	76.7%	-53.1% (active)	41.9%	34.3%	55.2%	68.1%	–	-49.3% (active)	25%	44.4%	18.9%	-76.1% (active)	–	0.2% (active)	50.6%	-50.9% (active)	-56.1% (active)	76.4%	85.9%
O=Nc1c(O)ccc2ccccc12.O=Nc1c(O)ccc2ccccc12.O=Nc1c([O-])ccc2ccccc12.[Fe+3]	115%	95.8%	86.9%	110%	106%	96%	110%	97.2%	105%	72.7%	109%	88.9%	95.6%	98.8%	104%	107%	109%	–	–	–
O=C(COc1cc(O)c2c(=O)cc(-c3ccccc3)oc2c1)Nc1ccccc1C(F)(F)F	49.2%	54.3%	9.62% (active)	63.4%	63.5%	35.2%	73.4%	–	53.4%	-4.06% (active)	45.2%	64.6%	77.5%	52%	79.1%	92%	70.6%	4.09% (active)	–	34.6%
